Laboratory results from PubChem BioAssay AID623868 (Vanderbilt High Throughput Screening Facility, 2012).
Out of some 2,100 compounds screened, about 760 (36%) were called active. The list is a sample of the results. Unmarked numbers belong to inactive results.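 The calls were made as follows: active = thallium-flux fluorescence traces judged by eye to show enhanced or reduced glutamate response, manual score 1 or -1, so both directions (some results past the limit were not filed as active); inactive = the rest, including fluorescent or raised-baseline compounds.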

Test: thallium influx changes without GIRK channels – cell-based, HEK-293 rmGlu8, no GIRK, thallium flux, counter-screen for GIRK activator project, confirmation (AID 623868);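 also: extra codes mark interference with 3 for fluorescent and 4 for baseline rise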
Conditions: thallium flux fluorescence, at 10 µM, actives lie on both sides, codes: 1 enhancer, -1 blocker, 0 none, thallium stimulus containing EC20 glutamate

| Compound | manual score |
| --- | --- |
| COCCNC(=O)CN1C(=O)CSc2ncccc21 | 0 |
| CCOC(=O)c1c(C)[nH]c(C(=O)COC(=O)CNC(=O)c2ccc(Cl)cc2)c1C | 0 |
| CN(c1ccccc1)S(=O)(=O)c1ccc(NC(=S)NC(=O)c2ccccc2)cc1 | 0 |
| CCOC(=O)c1c(-c2ccccc2)csc1NC(=S)NC | 1 (active) |
| CC(C)(C)NC(=O)C(c1ccncc1)N(C(=O)c1csnn1)c1ccccc1 (stereo not drawn) | 0 |
| O=C(Nc1nnc(-c2ccc(Cl)cc2)o1)c1ccc(N2C(=O)CCC2=O)cc1 | 1 (active) |
| CCn1c(SCC(=O)c2cc(C)n(CC3CCCO3)c2C)nc2ccccc21 (stereo not drawn) | 0 |
| Cc1ccc(OCC(=O)N/N=C/c2cccn2C)cc1 | 0 |
| CCc1cc2c(=O)n(CC)c(SC(C)C(=O)Nc3c(C)n(C)n(-c4ccccc4)c3=O)nc2s1 (stereo not drawn) | -1 (active) |
| CN(C)CCCN1C(=O)c2oc3ccccc3c(=O)c2C1c1cccs1 (stereo not drawn) | 1 (active) |
| CCCCC(=O)N1CCCC(c2nc3c(nnn3Cc3cc(C)ccc3C)c(=O)[nH]2)C1 (stereo not drawn) | 0 |
| CN(C)S(=O)(=O)c1ccc(C(=O)Nc2nnc(-c3ccc4c(c3)CCCC4)o2)cc1 | 0 |
| CC1(C)NC(=O)NC2(C)NC(=O)NC(C)(C)C12 (stereo not drawn) | 0 |
| CCN(CC)CCCNC(=O)c1cc(-c2ccc(Cl)c(Cl)c2)on1 | 0 |
| COc1ccccc1OCC(=O)Nc1sc2c(c1C(=O)NCC1CCCO1)CCC2 (stereo not drawn) | 0 |
| CCN(CC)CCCN1C(=O)c2oc3ccccc3c(=O)c2C1c1cccs1 (stereo not drawn) | 1 (active) |
| O=C(CNC1CCCCCC1)Nc1ccc(N2CCCC2)cc1 | 0 |
| FC(F)Oc1ccccc1NC(=S)Nc1cccc(Cl)c1Cl | 0.5 |
| COc1ccc(CN2CCNC(=O)C2CC(=O)O)cc1OC (stereo not drawn) | 0 |
| COc1c(Cl)cc(Cl)cc1CNCCNCC(C)O (stereo not drawn) | 0 |
| Cc1ccc(NC(=O)Cc2c(Cl)cccc2Cl)cc1S(=O)(=O)N(C)C | 0 |
| CC1=CC(C)(C)n2c(O)c(N=NC(N)=S)c3cccc1c32 | 0.5 |
| CCc1ccc2c(c1)C1(NN=C(c3cccc4ccccc34)S1)C(=O)N2 (stereo not drawn) | 0 |
| Cc1oncc1C(=S)Nc1ccccc1 | 0 |
| CC(C)OC(=O)CC12CN3CN(C1)CC(CC(=O)OC(C)C)(C3)C2=O | 0 |
| CCc1sc(NC(=O)CN2CCOCC2)nc1-c1ccccc1 | -1 (active) |
| O=C(NC(=S)NCCc1ccccc1)c1ccccc1 | 1 (active) |

| Compound | manual score |
| --- | --- |
| CN(Cc1ccccc1)C(=S)NC(=O)c1ccc(-c2ccccc2)cc1 | 1 (active) |
| CCCc1cc(-c2n[nH]c(=S)n2Cc2ccccc2)cs1 | 1 (active) |
| CCc1nc2cc(Cl)c(Cl)cc2[nH]1 | 0 |
| O=C(COc1ccccc1F)NC1CCN(Cc2ccccc2)CC1 | 0 |
| CCN(CC(=O)c1c(N)n(C)c(=O)n(C)c1=O)c1cccc2ccccc12 | 0 |
| CCOC(=O)CSc1nnc(-c2ccccc2OC)o1 | -1 (active) |
| O=C(NC(=S)N1CCN(c2ccc(C(F)(F)F)cc2[N+](=O)[O-])CC1)c1cccs1 | 1 (active) |
| CC(C)C(=O)Nc1ccccc1N1CCN(C(=O)c2ccccc2)CC1 | -1 (active) |
| CCOC(=O)c1c(C)c(C(=O)N2CCc3ccccc3C2)c(C)n1CC | 0 |
| COc1ccc(C(=O)Nc2ccccc2)cc1S(=O)(=O)Nc1cc(C)on1 | 0 |
| COC(=O)c1sccc1NC(=O)CSc1ccccc1NS(=O)(=O)c1ccccc1Cl | 1 (active) |
| O=C(/C=C/c1ccc(Cl)cc1)NC(=S)NN1CCCCC1c1cccnc1 (stereo not drawn) | 0 |
| Cc1sc2ncnc(N(C)Cc3cccs3)c2c1C | -1 (active) |
| COc1ccc2cc(C(=O)Nc3ccccc3)sc(=O)c2c1OC | 0 |
| Cc1cc(NC(=O)c2ccco2)ccc1NC(=O)Cc1cccs1 | 0 |
| COc1cccc(NC(=O)CSc2nnc(-c3ccoc3C)n2-c2ccccc2)c1 | 0 |
| CCOC(=O)/C(C#N)=C/C1=C(N2CCCC2)CC(C)(C)OC1 | 0 |
| O=C(CC(=O)c1ccccc1O)c1cccc(F)c1 | 1 (active) |
| Cc1ccc(OC(=S)Nc2ccccc2)c(C)c1 | 0 |
| Cc1ccc(N2C(=S)N=C(Nc3ccccc3C)C23CCOC(C)(C)C3)cc1 (stereo not drawn) | 1 (active) |
| O=C(N/N=C/c1ccc([N+](=O)[O-])s1)c1cccc(Br)c1 | 0.5 |
| COc1ccc(NC(=O)CSc2nc3ccccc3c(=O)n2CCCN2CCCCC2)c(OC)c1 | 0 |
| COc1ccc(NC(=S)SC)cc1OC | 0 |
| CS(=O)(=O)N(CC(=O)NCc1ccco1)c1ccc(Cl)c(C(F)(F)F)c1 | 0 |
| COc1cccc(-c2nnc(Nc3nc4c(F)cccc4s3)o2)c1 | 1 (active) |
| Cc1ccc(NC(=O)CSC(N)=O)cc1Cl | 0 |
